PubChem BioAssay AID1445 (SRMLSC, 2008)
Hit rate of the full screen: of about 220,000 compounds, about 910 (0.41%) were called active. The sample holds actives, similar compounds and a random draw of the others, so the mix is not that of the screen.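 The calls were made as follows: active = primary inhibition above the hit cutoff, then over 50% inhibition at one or more dose response concentrations (cut at about 23% in these data, passing the limit was not always enough); inconclusive = conflicting primary data, or primary hits not chosen for dose response; inactive = low primary inhibition, or under 50% at every dose.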 Potency and affinity values are given separately.

Each compound was assayed against Aminopeptidase N (Plasmodium falciparum (isolate 3D7)) (UniProt O96935) (assay: malaria alanyl aminopeptidase activity blockers – biochemical, fluorogenic H-Leu-NHMec substrate, 1536-well (AID 1445;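 also: plate controls were DMSO full reaction for no effect and no enzyme background for full effect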)). Details: recombinant M1AAP, H-Leu-NHMec fluorogenic kinetic assay; at 30 µM, hits give high values unless noted.
Sequence of Aminopeptidase N (Plasmodium falciparum (isolate 3D7)) (O96935 whole entry, looked up): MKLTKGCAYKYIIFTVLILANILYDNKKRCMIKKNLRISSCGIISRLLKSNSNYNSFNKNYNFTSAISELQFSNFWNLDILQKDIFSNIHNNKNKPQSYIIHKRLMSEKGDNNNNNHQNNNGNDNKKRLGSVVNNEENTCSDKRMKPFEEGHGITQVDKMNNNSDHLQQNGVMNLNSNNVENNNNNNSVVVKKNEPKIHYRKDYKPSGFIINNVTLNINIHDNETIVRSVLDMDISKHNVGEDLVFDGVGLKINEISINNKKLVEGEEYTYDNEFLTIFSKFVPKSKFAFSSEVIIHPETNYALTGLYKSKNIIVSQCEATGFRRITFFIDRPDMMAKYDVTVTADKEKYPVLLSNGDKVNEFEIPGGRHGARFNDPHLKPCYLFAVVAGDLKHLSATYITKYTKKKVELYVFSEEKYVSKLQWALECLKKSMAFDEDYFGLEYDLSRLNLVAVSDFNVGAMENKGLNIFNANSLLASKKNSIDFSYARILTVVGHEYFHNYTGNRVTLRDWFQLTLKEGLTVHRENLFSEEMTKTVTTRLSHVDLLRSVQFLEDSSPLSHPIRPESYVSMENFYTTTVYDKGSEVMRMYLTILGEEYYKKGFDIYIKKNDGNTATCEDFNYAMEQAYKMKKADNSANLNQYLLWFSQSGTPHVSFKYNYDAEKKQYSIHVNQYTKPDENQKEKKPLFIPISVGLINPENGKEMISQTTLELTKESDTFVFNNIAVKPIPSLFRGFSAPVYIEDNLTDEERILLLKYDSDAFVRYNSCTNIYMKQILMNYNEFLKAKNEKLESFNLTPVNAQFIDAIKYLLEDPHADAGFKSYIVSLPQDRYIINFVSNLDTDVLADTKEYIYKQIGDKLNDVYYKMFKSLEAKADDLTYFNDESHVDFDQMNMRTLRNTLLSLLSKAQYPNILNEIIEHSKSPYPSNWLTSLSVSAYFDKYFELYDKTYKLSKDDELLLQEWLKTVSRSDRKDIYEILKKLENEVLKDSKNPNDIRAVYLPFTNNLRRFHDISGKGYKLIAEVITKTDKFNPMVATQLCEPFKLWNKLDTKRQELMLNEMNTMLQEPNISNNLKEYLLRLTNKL

| SMILES | inhibition |
| --- | --- |
| O=S(=O)(Nc1nccs1)c1cc(Cl)ccc1Cl | 25.8% (active) |
| CCN1CCc2c(OCC(=O)N3CCCCC3)cccc2C1=O | 1.05% (inactive) |
| COC(=O)[C@@H](NC(=O)NC(C)CCc1ccccc1)C(C)C (some centres undefined) | 23.4% (active) |
| O=C(O)c1ccc(-c2ccc(/C=C3\NC(=O)N(Cc4ccc(Cl)cc4)C3=O)o2)cc1 | 6.4% (inactive) |
| COC(=O)c1nc(N)sc1-c1ccc(Cl)cc1 | 7.93% (inactive) |
| Cc1cc(C(=O)COC(=O)C2=NNC(=O)CC2)c(C)n1CCc1ccccc1 | 5.78% (inactive) |
| CC(C)CC(C(=O)NC(=O)NCc1ccccc1)N1C(=O)c2ccccc2C1=O (centres undefined) | 7.55% (inactive) |
| Cc1ccc(C)c(NC2=NS(=O)(=O)c3ccccc32)c1 | 3.34% (inactive) |
| O=c1c2ccccc2nc(SCc2cn3ccsc3n2)n1-c1ccccc1 | 14.2% (inactive) |
| COc1ccc(-n2c(=O)c3c4c(sc3n(CC(N)=O)c2=O)CCCCC4)cc1 | 4.45% (inactive) |
| CCOc1ccc(-n2c(C)cc(/C=C3/C(=N)N4C(=NC3=O)SN=C4S(C)(=O)=O)c2C)cc1 | 21.4% (inactive) |
| Cc1ccccc1Cn1nnc2c1C(=O)c1ccccc1C2=O | -4.07% (inactive) |
| COc1ccccc1N1CCN(c2ncnc3nc[nH]c23)CC1 | 3.64% (inactive) |
| O=C(NCc1cccs1)C1CCN(S(=O)(=O)c2ccc3c(c2)OCCO3)CC1 | 23.4% (active) |
| CCCN(CCC)C(=O)CSc1nc2ccsc2c(=O)n1NC(=O)c1ccccc1 | 2.56% (inactive) |
| COc1ccc(NC(=O)CN2C(=O)c3ccccc3Sc3ccc(C(=O)N4CCOCC4)cc32)c(OC)c1 | 9.02% (inactive) |
| Cc1ccc(S(=O)(=O)NC(=O)NCCCCNC(=O)NS(=O)(=O)c2ccc(C)cc2)cc1 | 0.51% (inactive) |
| CN(C)CCCNC(=O)c1cc(C(=O)C2CCCCC2)c[nH]1 | 3.52% (inactive) |
| O=c1c2ccccc2nc(COc2ccccc2)n1/N=C/c1ccc(O)cc1O | 19.8% (inactive) |
| COc1ccc(/C=C2/SC(=O)N(CCC(=O)Nc3ccccc3)C2=O)cc1OC | -3.04% (inactive) |
| CN(C)C(=O)CN1C(=O)C2CCCCN2C(=O)c2ccccc21 (centres undefined) | 8.25% (inactive) |
| O=c1nc2n(c3ccc(Br)cc13)CCS2 | 1.45% (inactive) |

| SMILES | inhibition |
| --- | --- |
| O=C(COC(=O)CCc1ccc(S(=O)(=O)N2CCOCC2)cc1)NCc1ccccc1Cl | -2.82% (inactive) |
| O=C(CNC(=O)c1ccccc1Br)N/N=C/c1ccccc1O | -1.99% (inactive) |
| COc1ccc(C2CC(c3ccccc3)=NN2C(=O)COC(=O)C2CC2)cc1 (centres undefined) | 8.28% (inactive) |
| COc1ccc(/C=C/c2cc(C(F)(F)F)[nH]c(=O)n2)cc1OC | 10.6% (inactive) |
| O=C(N/N=C/c1cccc([N+](=O)[O-])c1)C1COc2ccccc2O1 (centres undefined) | -7.31% (inactive) |
| Cc1ccn2c(Nc3ccc4c(c3)OCO4)c(-c3ccccn3)nc2c1 | 12.3% (inactive) |
| CCOc1[nH]n(-c2ccccc2)c(=O)c1C=Nc1ccccc1 | 7.67% (inactive) |
| CCNc1nc(SC(C)C(=O)Nc2ccccc2)nc(N(C)C)n1 (centres undefined) | 0.28% (inactive) |
| COc1cc(OC)cc(-c2nnc(SCC(=O)N(Cc3ccccc3)C(C)(C)C)o2)c1 | 1.01% (inactive) |
| Cc1ccccc1C(=O)N1CCN(c2ccc(NC(=O)c3cccnc3)cc2)CC1 | 1.42% (inactive) |
| COC(=O)CC(N)c1ccc(Br)cc1 (centres undefined) | 3.11% (inactive) |
| Cc1cc(C)nc(N/N=C/c2ccccc2OCc2ccc(Br)cc2)n1 | 1.44% (inactive) |
| O=[N+]([O-])c1cc(S(=O)(=O)N2CCCC2)ccc1NCCCN1CCOCC1 | 4.04% (inactive) |
| O=C(NC1CCCC1)C(c1ccccc1F)N(C(=O)c1ccco1)C1CCCC1 (centres undefined) | 25% (active) |
| Cn1c(-c2ccc[nH]c2=O)nc2cc(Cl)ccc21 | 3.43% (inactive) |
| Cc1cccn2c(=O)c3cc(C(=O)NCc4ccco4)c(=N)n(C(C)C)c3nc12 | 18.3% (inactive) |
| COc1ccccc1NS(=O)(=O)c1cccc(NC(=O)Nc2ccccc2)c1 | 2.5% (inactive) |
| Cc1ccccc1N=CC1=C(O)c2ccccc2C1=O | 4.59% (inactive) |
| O=C(C1=C(O)C(=O)N(CCc2ccccc2)C1c1cccnc1)c1ccco1 (centres undefined) | 9.09% (inactive) |
| CC1(c2ccc(OC(F)F)cc2)NC(=O)N(CC(=O)Nc2ccc3c(c2)OCO3)C1=O (centres undefined) | 22.2% (inactive) |
| O=C(CCc1ccc(S(=O)(=O)NCc2ccccc2)cc1)NCc1cccnc1 | 6.09% (inactive) |
| NS(=O)(=O)c1ccc(N2N=C(c3ccccc3)CC2c2ccccc2)cc1 (centres undefined) | 19.1% (inactive) |

| SMILES | inhibition |
| --- | --- |
| CC1=C(C#N)C(=O)NC(=O)/C1=C/c1ccc(-c2ccc(S(N)(=O)=O)cc2)o1 | 28.5% (inactive) |
| O=C(c1ccco1)n1nc(-c2cccnc2)nc1NCc1ccco1 | 16.8% (inactive) |
| O=C(c1cccnc1)N1CCN(c2ccc([N+](=O)[O-])cc2Cl)CC1 | 7.28% (inactive) |
| O=C1NC(=S)N/C1=C/c1cccc([N+](=O)[O-])c1 | 1.79% (inactive) |
| COC(=O)c1ccc(S(=O)(=O)N2CCCN(Cc3ccccc3)CC2)n1C | -2.02% (inactive) |
| CCOC(=O)C1(CCOc2ccccc2)CCN(Cc2cnc(C)[nH]2)CC1 | 6.06% (inactive) |
| COCCNc1oc(-c2ccccc2Cl)nc1C#N | 10.4% (inactive) |
| CCCc1nc(C)c(-c2ccc(OC)c(OC)c2)c(=O)[nH]1 | 2.27% (inactive) |
| COc1ccccc1NC(=O)c1ccc(-n2cncn2)nc1 | 18.8% (inactive) |
| COc1ccc(OC)c2sc(NC(=O)c3ccc(S(=O)(=O)N(C)C)cc3)nc12 | 23.5% (active) |
| C/C(CC(=O)Nc1ccccc1C)=N\NC(=O)Cc1csc(N)n1 | 5.41% (inactive) |
| Cc1ccc(C(=O)NC2CCN(CC(=O)NCc3cccs3)CC2)cc1 | 15.8% (inactive) |
| CC(=O)N1CCc2cc(S(=O)(=O)CCC(=O)Nc3ccc4c(c3)OCCO4)ccc21 | 7.36% (inactive) |
| O=S(=O)(Nc1nccs1)c1ccc(Cl)cc1 | -5.71% (inactive) |
| Brc1ccccc1-c1csnn1 | 2.07% (inactive) |
| Cc1ccc(SCc2[nH]nc3c2C2(C(=O)N(C)c4ccccc42)C(C#N)=C(N)O3)cc1 (centres undefined) | 5.03% (inactive) |
| CCN(CC)CCOC(=O)c1ccc(N/C=C(/C#N)c2nc(-c3ccc(OC)cc3)cs2)cc1 | 4.36% (inactive) |
| C=CCn1c(-c2ccc(F)cc2)n[nH]c1=S | 4.9% (inactive) |
| Cc1cccc(C)c1OCC(=O)NCc1nnc(SCC(=O)NC2CCCCC2C)n1C (centres undefined) | 24.1% (active) |
| CCOC(=O)C(=O)Nc1nnc(SCc2ccc(F)cc2)s1 | 2.28% (inactive) |
